# GCN5L2 inh: GCN5L2 (KAT2A) acetyltransferase inhibition; Potency, µM (doses to about 58.9 µM), for the others: top-dose activity change, negative = inhibition, usual class: inhibitors; GCN5L2 HAT assay, ThioGlo1 CoA-SH fluorescence; actives 0.21% (n = 390,000); further: potency means the concentration at half of the fitted maximal effect
#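 Preincubate 20nM GCN5L2 with compound 15 min, RT → add 50uM ThioGlo1 + 75uM H3(1-25) + 70uM acetyl-CoA → read fluorescence 0 and 20 min. Primary qHTS; fluorescent artifacts likely.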
# VDR inh: blocks the human vitamin D receptor | P11473 | VDR-SRC2-3 peptide fluorescence polarization, 2 h | Potency, µM, for inactives: max response, negative = inhibition, hits mostly inhibitors | actives 0.93% (n = 400,000); further: potency means the concentration at half of the fitted maximal effect
#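 Reagent solutions, kept cold and dark, are dispensed first; compounds are then pinned in at 23 nl, plates briefly spun, and incubated 2 h at ambient temperature. Inhibition of VDR–SRC2-3 peptide binding is read by fluorescence polarization.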
# GLS inh: inhibitors of human glutaminase (GLS); GLS enzymatic activity, qHTS titration; Potency, µM (series often up to 45.5 µM), without a hit: at the top dose activity change, negative = inhibition, most hits filed as inhibitors; actives 0.21% (n = 410,000); AID 624170; further: potency means the concentration at half of the fitted maximal effect
# Target sequence (O94925 whole entry, looked up): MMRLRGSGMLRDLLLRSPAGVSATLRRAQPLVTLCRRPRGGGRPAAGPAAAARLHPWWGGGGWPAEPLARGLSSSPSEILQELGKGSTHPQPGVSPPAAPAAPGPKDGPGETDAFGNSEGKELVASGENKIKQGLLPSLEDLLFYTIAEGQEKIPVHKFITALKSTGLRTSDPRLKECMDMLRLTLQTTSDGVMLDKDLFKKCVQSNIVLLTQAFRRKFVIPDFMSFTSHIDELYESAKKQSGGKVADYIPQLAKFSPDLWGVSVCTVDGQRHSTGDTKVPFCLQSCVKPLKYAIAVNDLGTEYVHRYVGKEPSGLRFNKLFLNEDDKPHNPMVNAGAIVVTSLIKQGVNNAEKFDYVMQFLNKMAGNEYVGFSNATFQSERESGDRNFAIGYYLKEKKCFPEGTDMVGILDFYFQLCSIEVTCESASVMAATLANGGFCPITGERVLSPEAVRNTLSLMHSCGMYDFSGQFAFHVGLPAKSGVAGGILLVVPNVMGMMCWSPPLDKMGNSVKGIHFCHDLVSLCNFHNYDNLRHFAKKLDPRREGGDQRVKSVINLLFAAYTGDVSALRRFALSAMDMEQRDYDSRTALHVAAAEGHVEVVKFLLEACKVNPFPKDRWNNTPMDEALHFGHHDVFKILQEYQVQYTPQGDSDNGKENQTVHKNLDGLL
#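 Enzyme dispensed in phosphate buffer (45 mM, pH 8.2, 0.02% Tween-20), compounds pinned in, then 1 mM L-glutamine solution and the glutamate oxidase–HRP–Amplex Red mix added; fluorescence read immediately and again after 30 min at room temperature.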
# PI4K2A block: inhibitors of human PI4K2A; Q9BTU6; actives 0.13% (n = 420,000); activity change, negative = inhibition, % at 76.9 µM; purified PI4K2A, ADP-Glo luminescence, 1 h; stronger effect = lower value; in the data active means activity change below about -50%; inconclusive means mostly about -30% to -49%;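 further: -100% = wells without enzyme as full effect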
#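 In this quantitative HTS, ADP production by PI4K2A was quantified luminescently after 1 h at ambient temperature; 100 microM adenosine served as plate-quality control.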
# PLK1 PBD inh: PLK1 (human) polo-box domain binding inhibition. P53350. Plk1 PBD binding of FITC phosphopeptide, fluorescence polarization. Potency, µM, without a hit: max response, negative = inhibition, actives largely listed as inhibitors. actives 2.8% (n = 360,000); further: potency means the concentration at half of the fitted maximal effect; series mostly up to about 57 µM; nearly all actives have a fitted effect of over 65% in size
# * hit, by the source's call; u = inconclusive; x = no result given; ! = not active in a repeat. In the library only some 3.1% were active in any assay of this set; here they are far more common. Unless noted, the call rests on the fitted dose curve; in most records, active means well fitted curve in the direction sought with a large enough effect; inconclusive means small, poorly fitted or top-dose-only effect, or another doubt; inactive means no such curve, though single readings can be large; an effect the other way counts as inactive or inconclusive. Unless noted, on the % scale 0 is the no-effect control and ±100 the full control effect.
SMILES,GCN5L2 inh,VDR inh,GLS inh,PI4K2A block,PLK1 PBD inh
CCc1oc2ccccc2c1C(=O)c1cc(Br)c(O)c(Br)c1,u,50.1µM*!,12.4%,4.1,8.44µM*
CCOC(=O)[C@@]12CCCC3=C1N(CCC3)C(=O)[C@H]2CC(=O)NCCC(C)C,x,x,x,-6.9,x
Cc1ccc(C)c(N2CCN(C(=O)C3CCCN(S(=O)(=O)c4cccc5nsnc45)C3)CC2)c1 (stereo unspecified),-5.1%,-10.0%,-2.5%,-2.9,x
O=c1cc(-c2ccc(F)cc2)nc(SCc2nc(-c3ccc(Cl)cc3)no2)[nH]1,-1.6%,3.0%,-9.9%,-0.7,x
CCOc1ccc2c(c1)c1nnc(SCC3CCCO3)nc1n2C (stereo unspecified),0.2%,-27.1%,5.6%,-3.9,26.7µM*
CCN1CCc2c(sc(-n3cccc3)c2C(C)NC(=O)Nc2cc(Cl)c(OC)cc2OC)C1 (stereo unspecified),-6.2%,12.2%,-26.9%,2.9,x
Cc1cc(/C=C2/C(=O)NN(c3ccccc3)C2=O)c(C)n1-c1cccc(O)c1,-6.2%,10.7%,0.1%,-16.8,-23.8%
CCCCOC(=O)CC(CC(=O)OCCCC)(OC(C)=O)C(=O)OCCCC,x,x,x,-1.0,x
COc1ccccc1CCc1nnc(CCC(=O)NC(C)Cc2cccc(C)n2)o1 (stereo unspecified),3.1%,-26.4%,-1.2%,-1.2,23.8µM*
CCOC(=O)C1CCN(S(=O)(=O)c2ccc(CC)cc2)CC1,-0.3%,39.8µM*,u,-0.7,8.44µM*
CCN1/C(=C/C=C/c2sc3ccccc3[n+]2CC)Sc2ccccc21,u,7.94µM*!,8.5%,u,12.2%
COc1cccc(NC(=O)N2CCC(n3c(C)nc4cccnc43)CC2)c1,-4.2%,-0.9%,5.1%,-10.0,x
CC1=C(C(=O)Nc2ccccc2)C(c2ccc(Cl)cc2)n2c(s/c(=C/c3cccc(OCC(=O)O)c3)c2=O)=N1 (stereo unspecified),u,u,-3.0%,-13.9,u
CN(C)C(=O)c1ccc(-c2nc(N(C)C)c3ccccc3n2)cc1,-3.0%,8.2%,x,x,x
Cc1ccc(CN2C(=O)CN(C3CCCCCC3)C(=O)C2c2ccc(F)cc2)cc1 (stereo unspecified),-6.3%,4.1%,-9.9%,-2.9,x
O=C(Nc1ccc(S(=O)(=O)Nc2cnc3ccccc3n2)cc1)c1ccc(Cl)c([N+](=O)[O-])c1,-23.1%,u,-0.5%,3.7,42.3µM*
CCN(CC)C(=O)[C@@]1(c2ccccc2)C[C@@H]1CN,3.9%,11.7%,-4.6%,x,x
CC(C)N1CCCCC(NC(=O)c2ccc(F)cc2)C1=O (stereo unspecified),x,x,x,-0.4,x
O=c1cnc2cncnc2n1Cc1ccccc1Cl,-4.0%,39.8µM*,x,x,x
O=C(O)CCCN1C(=O)/C(=C\c2ccccc2OCc2ccccc2)SC1=S,-16.9%,-25.3%,31.3%,-4.6,26.7µM*
O=C(O)c1cc(Cl)c2c(c1)[C@@H]1C=CC[C@@H]1[C@H](c1ccc(S(=O)(=O)N3CCOCC3)cc1)N2,u,u,12.6µM*,-12.0,26.7µM*
CCCCNC(=O)c1ccc(NS(=O)(=O)c2ccc3[nH]c(=O)[nH]c3c2)cc1,u,8.9%,-4.2%,7.4,8.2%
C/C(=N\NC(=O)c1cccnc1)c1ccc(OC2OCCOC2Oc2ccc(/C(C)=N/NC(=O)c3cccnc3)cc2)cc1 (stereo unspecified),-5.4%,39.8µM*,u,2.7,29.9µM*
Cc1ccc(S(=O)(=O)SC/C=C/CSS(=O)(=O)c2ccc(C)cc2)cc1,x,44.7µM*,17.5%,-6.8,2.67µM*
Cc1cc(Cl)ccc1OC(C)C(=O)Nc1ccc(S(=O)(=O)Nc2cnc3ccccc3n2)cc1 (stereo unspecified),u,-63.3%,-12.8%,3.2,21.2µM*
SMILES,GCN5L2 inh,VDR inh,GLS inh,PI4K2A block,PLK1 PBD inh
O=C(NC(c1ccccc1)c1ccccc1)c1ccc(=O)[nH]n1,-5.4%,-17.3%,-4.8%,0.4,23.8µM*
Cc1[nH]c(C)c(S(=O)(=O)NCCc2ccc(S(N)(=O)=O)cc2)c1C(=O)N1CCCC1,-3.3%,-20.8%,13.8%,1.7,26.7µM*
O=C1C(F)=CC(COC(c2ccccc2)(c2ccccc2)c2ccccc2)OC1n1cc(F)c(=O)[nH]c1=O (stereo unspecified),x,44.7µM*,u,-14.9,5.97µM*
Fc1ccc(Nc2ncnc3ccc(-c4ccoc4)cc23)cc1,u,39.8µM*,x,x,x
COc1ccc(NC(=O)Cn2nnnc2-c2ccccc2F)c(C)c1,-2.1%,9.3%,-6.4%,-2.4,x
S=C(NCCCN1CCOCC1)NCCCN1CCOCC1,-6.0%,u,11.7%,1.7,5.32µM*
CN1C(=O)NC(c2ccc(O)cc2)C2=C1CN(c1ccccc1)C2=O (stereo unspecified),0.0%,u,-7.8%,-4.1,23.8µM*
Cc1cc(C)c(Cn2c(CCNC(=O)c3ccco3)nc3ccccc32)c(C)c1,-5.2%,-3.3%,-3.9%,-0.7,x
S=c1[nH]nc(NCCCN2CCOCC2)s1,u,89.1µM*,u,3.8,11.9µM*
CCCC1CCC2(CC1)CCC2OC(=S)Nc1cccc(Cl)c1 (stereo unspecified),x,x,x,8.0,x
Cc1ccc(S(=O)(=O)N2CCN(S(=O)(=O)c3ccc4c(c3)OCCCO4)CC2)cc1,x,1.2%,x,x,x
CN(C)CC1CC/C(=C\c2ccc(O)cc2)C1=O (stereo unspecified),x,22.4µM*,3.1%,-3.5,6.7µM*
CCOc1ccccc1C1CC(=O)NC2=C1C(=O)CC(C)(C)C2 (stereo unspecified),-4.8%,-2.0%,-13.6%,-3.4,26.7µM*
O=S(=O)(/N=C(/NC(=S)Nc1ccccc1)c1ccccc1)c1ccc(Cl)cc1,-0.3%,u,3.5%,-0.6,11.9µM*
C[C@H]1[C@@H](C(=O)N2CCCC2)Cc2nc3ccccc3nc2C[C@@H]1c1ccccc1,x,x,x,-4.0,x
O=C(Cn1c2ccccc2c(=O)c2ccccc21)Nc1cccc(F)c1,1.7%,u,-17.3%,2.3,10.6µM*
CC1=CC(C)(C)NC(=S)N1c1ccccc1C,-1.6%,0.3%,-17.9%,-0.2,-14.0%
C=CCN1[C@H](CC(C)C)COc2cccc(N3CCSCC3)c2S1(=O)=O,x,x,x,0.8,x
CCc1c(C)sc(NC(=O)c2cc(C)no2)c1C#N,-17.7%,-22.7%,6.8%,4.7,29.9µM*
O=C(CCN1CCN(c2ccccc2)CC1)N/N=C/c1ccc(O)c(O)c1O,-22.4%,-15.5%,u,-19.2,10.6µM*
O=C(Nc1ccccc1)c1cc(-c2ccccc2Cl)no1,-3.1%,u,1.3%,-2.0,3.77µM*
O=C(NC1CCCCN(Cc2cccc(C(F)(F)F)c2)C1=O)c1ccc(Cl)c(Cl)c1 (stereo unspecified),x,x,x,0.1,x
Cc1cc(-n2c(C)cc(C(=O)CCl)c2C)no1,-1.8%,-8.2%,-8.5%,16.3,13.4µM*
COC(CNC(=O)[C@H](Cc1c[nH]c2ccccc12)NC1(C(=O)NC(c2ccccc2)c2ccccc2)CCCCC1)OC,x,x,x,0.4,x
